In PubChem BioAssay AID504652 (National Center for Advancing Translational Sciences (NCATS), 2011):
About 11,000 (3.1%) of roughly 360,000 compounds were called active. The entries come from a sample that favours actives as a whole. A number with no mark means an inactive call. No stated cut-off is given here; in the data, active means activity change below about -30%; inactive means the rest.

target: D(1A) dopamine receptor (Homo sapiens) (UniProt P21728); assay: Antagonist of Human D 1 Dopamine Receptor: qHTS; conditions: HEK293 TREx D1 cells, calcium flux, dopamine EC80; at 10 µM; hits give low values
Outline: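 Compound effects on dopamine-evoked calcium signalling were measured in tetracycline-induced HEK293 Trex D1 cells. Dopamine at EC80 followed a 180 s compound pre-read, and fluorescence was tracked kinetically for 180 s more.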
On the % scale 0 is the no-effect control and ±100 the full control effect.

Chain of D(1A) dopamine receptor (Homo sapiens) (P21728 whole entry, looked up): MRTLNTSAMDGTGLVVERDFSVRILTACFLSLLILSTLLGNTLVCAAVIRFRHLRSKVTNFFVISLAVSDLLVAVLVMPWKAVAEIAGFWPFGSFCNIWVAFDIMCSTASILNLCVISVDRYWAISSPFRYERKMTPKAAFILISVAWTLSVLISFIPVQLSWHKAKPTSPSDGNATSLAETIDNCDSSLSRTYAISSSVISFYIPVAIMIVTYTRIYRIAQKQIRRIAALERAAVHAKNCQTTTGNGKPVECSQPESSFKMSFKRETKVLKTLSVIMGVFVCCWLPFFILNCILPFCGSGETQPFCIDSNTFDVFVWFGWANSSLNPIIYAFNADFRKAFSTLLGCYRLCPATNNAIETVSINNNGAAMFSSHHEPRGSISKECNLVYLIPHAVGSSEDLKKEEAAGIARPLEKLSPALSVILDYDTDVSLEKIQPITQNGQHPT

Structure (SMILES)	activity change, negative = inhibition
COc1ccc(-n2nnnc2SCC(=O)c2ccc(OC)c(OC)c2)cc1	16.4%
CCOC(=O)c1c(C)[nH]c(C)c1S(=O)(=O)N(C)CC(=O)N1CCN(c2ccccc2)CC1	1.35%
COc1ccc(CN(C)C(=O)Cc2ccsc2)c(OC)c1OC	-6.5%
O=C(Nc1ccncc1)Nc1ccc(F)cc1	9%
O=C(Nc1ccc(S(=O)(=O)N2CCCCC2)cc1)C1CCN(C(=O)c2ccc(F)cc2)CC1	-10.9%
O=CN1CCN(C(=O)c2ccc(Br)o2)CC1	-36.1% (active)
COc1ccc(-n2nc3c(c2NC(=O)Cc2cccc(C)c2)CS(=O)C3)cc1 (stereo not given)	-10.2%
Cc1cccc(NC(=O)N2CCN(C)c3ncccc32)c1C	-0.945%
COc1ccc2c(c1)c(=O)c(S(=O)(=O)c1ccc(F)cc1)cn2CC(=O)Nc1ccc(C)cc1C	-20%
O=C(Nc1ccc2ccccc2c1)Nc1ccc2snnc2c1	-44.8% (active)
O=C(NCCCN1CCOCC1)c1ccccc1NS(=O)(=O)c1ccc(F)cc1	-51.4% (active)
CCc1ccccc1NC(=O)Cn1c(=O)n(-c2cccc(C)c2)c(=O)c2c1c1cc(OC)ccc1n2C	-1.63%
Cc1ccc2nc(-c3ccc(SCC(=O)Nc4cc(C)on4)nc3)[nH]c2c1	-40.5% (active)
COc1cccc2[nH]c(C(=O)NCCc3ccccc3)cc12	-6.46%
C1=C(CCNc2ncnc3c2cnn3-c2ccccc2)CCCC1	-10.6%
COc1ccc2oc(=O)c(-c3cn4c(n3)sc3cc(OC)ccc34)cc2c1	2.94%
NS(=O)(=O)c1ccc2nc(NC(=O)COc3ccccc3)sc2c1	-38.3% (active)
O=[N+]([O-])c1cc(S(=O)(=O)CCCN2CCOCC2)ccc1F	-12.6%
CCOc1ccc(OCC)c(Nc2nc3ccccc3n3nnnc23)c1	1.86%
COc1ccc(CCNC(=O)c2ccc(-n3c(C)cc4c3CCCC4)cc2)cc1OC	-15.3%
Cc1ccc2[nH]c(=O)c(CN(CC3COCCO3)C(=O)Nc3ccccc3C)cc2c1 (stereo not given)	-8.28%
COc1cc(OC)c(NC(=O)c2cc(S(=O)(=O)N3CCCC3)cn2C)cc1Cl	-11%
CCOc1ccc(CNC(=O)CCc2c(C)nn(-c3ccc(N4CCCCC4)nn3)c2C)cc1	-12.9%

Structure (SMILES)	activity change, negative = inhibition
COc1ccc(S(=O)(=O)c2cn(C)c3cc(N4CCCCC4)c(F)cc3c2=O)cc1	-5.11%
Cc1nnc(SC(C)C(=O)Nc2ccc(S(=O)(=O)NC3CCCCC3)cc2)s1 (stereo not given)	-34.5% (active)
COc1ccc(N2CCN(c3nc(-c4ccccc4F)nc4ccccc34)CC2)cc1	-14.4%
O=C(NC1CCN(Cc2ccccc2)CC1)c1ccc(Cn2c(=O)c3ccccc3n(Cc3cccc(F)c3)c2=O)cc1	2.59%
COc1ccc(Br)cc1CNC(=O)c1cc(=O)[nH]c2ccc(S(=O)(=O)N3CCCC3)cc12	2.78%
CCOc1ccc(NC(=O)CSc2c3c(nc4ccccc24)CCCC3)cc1	-2.6%
O=C(CC(O)(C(F)(F)F)C(F)(F)F)Nc1ccc(Cl)c(Cl)c1	-45.8% (active)
COc1ccc(N2CCN(S(=O)(=O)c3ccc4c(c3)N(C(C)=O)CCO4)CC2)cc1	-18%
COc1ccc(C2(Nc3cccc(F)c3)C(=O)c3ccccc3C2=O)cc1	-16%
Cc1cccc(-n2nc3c(c2NC(=O)c2cc4ccccc4o2)CS(=O)(=O)C3)c1	-49.1% (active)
Cc1cc(OC(C)C(=O)Nc2sc3c(c2C(N)=O)CCCC3)ccc1Cl (stereo not given)	3.29%
O=C1Nc2cc(Cl)c(Cl)cc2N(O)N1c1cc(Cl)cc(Cl)c1	-76.7% (active)
COc1ccccc1OCCC(=O)OCC(=O)NC(=O)NC(C)(C)C	-0.18%
CC(=O)N1c2ccc(S(=O)(=O)N3CCC(C(=O)N4CCN(c5ccccc5)CC4)CC3)cc2CC1C (stereo not given)	-7.84%
Cc1noc(C)c1-c1ccc2ncnc(NCc3ccc(F)c(F)c3)c2c1	-25.4%
COc1ccc(CNc2nc(-c3ccc(Cl)cc3)nn2C(=O)c2ccccc2)cc1	-0.876%
COc1ccc(-c2[nH]c3c(c2-c2c(-n4cccc4)n(C)c(=O)n(C)c2=O)c(=O)n(C)c(=O)n3C)cc1	1.12%
COC(=O)[C@H](Cc1ccccc1)NC(=O)Nc1ccc(S(N)(=O)=O)cc1	-6.59%
Cc1cc(C)cc(OCC(=O)Nc2nc(-c3ccc(F)cc3)ns2)c1	-4.25%
Cc1cccc(NC(=O)c2ccc3nc(C(C)C)oc3c2)c1C	9.09%
CCC(=O)N1CCc2cc(CNS(=O)(=O)c3ccc(Br)s3)ccc21	-7.89%
Cc1cc(C)c(NC(=O)CCc2c(C)nc3c(c(C)nn3C(C)(C)C)c2C)c(C)c1	1.02%
COc1ccc(C)cc1Nc1nc2ccccc2c2nnc(C)n12	1.83%

Structure (SMILES)	activity change, negative = inhibition
COc1cccc(CNC(=O)CN2C(=O)CCc3cc(S(=O)(=O)N4CCOCC4)ccc32)c1	-4.09%
O=C(c1ccccc1)c1ccc(C(=O)N2CCN(c3ccccc3)CC2)cc1	-32.4% (active)
COc1ccc(NC(=O)COCc2cc(-c3ccco3)on2)cc1	8.36%
CCN(Cc1ccccc1)Cc1c(O)ccc2c(=O)c(-c3ccc(Cl)cc3Cl)coc12	-1.12%
CCc1ccc(NC(=O)CSc2nc3c([nH]c4ccccc43)c(=O)n2-c2cccc(OC)c2)cc1	-24.8%
O=C(Nc1c2c(nn1-c1cccc(Cl)c1)CS(=O)(=O)C2)c1cccs1	-16.2%
COC(=O)c1ccccc1NS(=O)(=O)c1ccc2[nH]c(=O)[nH]c2c1	9.8%
CCN(C(=O)c1sc2cc(OC)ccc2c1Cl)c1ccccc1	1.09%
Cc1ccc(CN(C(=O)COc2ccc(Cl)cc2C)C2CCS(=O)(=O)C2)o1 (stereo not given)	-2.94%
O=C(Nc1ccccc1)c1nnsc1S(=O)(=O)c1ccc(Cl)cc1	-31.4% (active)
CCOc1cc(C2C(C(=O)c3ccco3)=C(O)C(=O)N2Cc2ccccc2)ccc1O (stereo not given)	9.97%
COC(=O)c1ccc(NC(=O)Nc2ccc(C)cc2)cc1	-35.1% (active)
COc1ccccc1NC(=O)CCN1CCN(c2ccc(Cl)cc2)CC1	-41% (active)
COc1ccc(C)cc1S(=O)(=O)NC1CCCCC1	2.79%
CCOC(=O)c1c(C)[nH]c(CCC(=O)NCCCN2CCN(c3cccc(Cl)c3)CC2)c1C	-31.4% (active)
COc1cccc(Cn2c(CNS(=O)(=O)c3ccc(Cl)s3)nc3cccnc32)c1	25.3%
CCCOn1c(-n2nc(C)cc2C)nc2ccccc2c1=O	-4.18%
CCOC(=O)c1c(C)[nH]c(C)c1S(=O)(=O)NCC(=O)NCc1cccc(C)c1	13.9%
CNC(=O)c1ccc(-c2nc(CN3CCc4ccccc43)c(C)o2)cc1	6.56%
Cc1cccc(CSc2nc3c(c(=O)n2C)SCC3)c1	-31.4% (active)
Cn1c(Cn2nnc3ccccc32)nnc1SCC(=O)c1ccccc1F	-30.4% (active)
O=C(Nc1ccccc1)C1CCN(C(=O)c2ccc(Br)cc2)CC1	-21.4%
N#C/C(=C\c1cccc(F)c1)c1nc(-c2cc3c(ccc4ccccc43)oc2=O)cs1	-2.97%

Structure (SMILES)	activity change, negative = inhibition
O=S(=O)(c1ccc(C2CCCCC2)cc1)N1CCN(c2ccc(Cl)c(Cl)c2)CC1	14.7%
CC(=O)N1CCc2cc(S(=O)(=O)NC(Cc3ccccc3)C(=O)NCc3ccc(C)cc3)ccc21 (stereo not given)	7.72%
CC(C)Sc1oc(-c2cccs2)nc1S(=O)(=O)c1ccc(Cl)cc1	14.3%
COc1ccc(CN(C)C(=O)CC(c2ccccc2)c2ccccc2)cc1	-31.6% (active)
COc1ccc(Cl)cc1NC(=O)Cn1c(=O)c2ccccc2n2nncc12	3.48%
O=C(c1ccco1)N1CCN(C(=O)C2CC(c3ccc(F)cc3)=NO2)CC1 (stereo not given)	-3.06%
Nc1nc(CC(=O)CSc2ccc(Cl)cc2)nc(Nc2ccc(F)cc2)n1	-8.8%
Cc1cc(C)n(-c2c(F)c(F)c(COC(=O)c3ccccc3)c(F)c2F)n1	-44% (active)
Cc1ccc(NC(=O)c2ccc3[nH]c(C)cc(=O)c3c2)c(C)c1	-2.41%
COC(=O)c1ccc(Oc2nc(NC(C)C)nc(SC)n2)cc1	-9.38%
CCC(C)Nc1oc(-c2ccc(COc3ccc(Cl)cc3)o2)nc1C#N (stereo not given)	-2.28%
O=C(Nc1cccc(-c2cccc(Cl)c2)c1)C1CCN(C2CCC2)CC1	-10%
O=C(CCNS(=O)(=O)c1ccccc1)NCCCc1ccccc1	-0.746%
Cc1cc(C(=O)COC(=O)C2CC2)c(C)n1-c1ccc(F)cc1	-6.5%
CCn1c(Cc2ccc(OC)cc2)nnc1SCC(=O)Nc1ccc(N2CCOCC2)cc1	0.621%
CN1CCN(C(=O)C2C3C=CC(C3)C2C(=O)O)CC1 (stereo not given)	-15.3%
COc1ccc(Cl)cc1C(=O)OCC(=O)NCc1cccs1	-19.7%
COc1ccc(CNC(=O)CCc2c(C)nn(-c3ccc(N4CCCC4)nn3)c2C)cc1	8.22%
CCC(Cc1ccccc1)NS(=O)(=O)c1ccc2c(c1)NC(=O)CS2 (stereo not given)	-0.0752%
O=C1CCCN1C(=O)COc1ccc([N+](=O)[O-])cc1	-83.3% (active)
O=C1C(F)N([S+](=O)([O-])c2ccc3c(c2)OCCO3)CCN1[S+](=O)([O-])c1c(F)cccc1F (stereo not given)	-5.38%
